Assay [1] deals with T1, Muscle, skeletal receptor tyrosine-protein kinase (Homo sapiens) (UniProt O15146).
T1 sequence (whole entry): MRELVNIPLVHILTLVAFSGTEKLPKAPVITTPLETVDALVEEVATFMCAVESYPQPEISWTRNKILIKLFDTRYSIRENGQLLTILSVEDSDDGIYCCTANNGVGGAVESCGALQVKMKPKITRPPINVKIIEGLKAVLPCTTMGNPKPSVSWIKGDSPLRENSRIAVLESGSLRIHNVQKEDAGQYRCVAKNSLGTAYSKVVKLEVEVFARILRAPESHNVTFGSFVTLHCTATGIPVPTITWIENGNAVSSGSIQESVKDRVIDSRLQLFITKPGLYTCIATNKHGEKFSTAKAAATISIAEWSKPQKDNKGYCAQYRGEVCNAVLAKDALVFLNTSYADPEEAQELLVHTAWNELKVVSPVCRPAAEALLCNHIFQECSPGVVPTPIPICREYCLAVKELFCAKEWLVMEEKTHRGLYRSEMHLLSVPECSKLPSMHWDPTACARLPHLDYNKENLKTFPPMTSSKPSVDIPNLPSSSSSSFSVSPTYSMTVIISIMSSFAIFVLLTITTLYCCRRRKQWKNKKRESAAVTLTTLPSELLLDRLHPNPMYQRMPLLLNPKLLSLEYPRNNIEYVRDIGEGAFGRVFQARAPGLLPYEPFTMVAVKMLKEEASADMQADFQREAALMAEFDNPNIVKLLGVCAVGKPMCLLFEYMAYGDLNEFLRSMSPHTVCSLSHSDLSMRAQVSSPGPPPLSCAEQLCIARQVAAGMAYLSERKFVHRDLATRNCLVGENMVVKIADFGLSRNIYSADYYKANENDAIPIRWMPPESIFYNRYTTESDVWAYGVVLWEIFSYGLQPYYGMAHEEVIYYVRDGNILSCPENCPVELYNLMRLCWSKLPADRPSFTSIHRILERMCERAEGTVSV
Particulars: at 1 µM.

For assay [2], the target named is T1, Muscle, skeletal receptor tyrosine-protein kinase (Homo sapiens). Particulars: at 10 µM.
Assay [3] deals with T2, Serine/threonine-protein kinase Nek11 (Homo sapiens) (UniProt Q8NG66).
T2 sequence (whole entry): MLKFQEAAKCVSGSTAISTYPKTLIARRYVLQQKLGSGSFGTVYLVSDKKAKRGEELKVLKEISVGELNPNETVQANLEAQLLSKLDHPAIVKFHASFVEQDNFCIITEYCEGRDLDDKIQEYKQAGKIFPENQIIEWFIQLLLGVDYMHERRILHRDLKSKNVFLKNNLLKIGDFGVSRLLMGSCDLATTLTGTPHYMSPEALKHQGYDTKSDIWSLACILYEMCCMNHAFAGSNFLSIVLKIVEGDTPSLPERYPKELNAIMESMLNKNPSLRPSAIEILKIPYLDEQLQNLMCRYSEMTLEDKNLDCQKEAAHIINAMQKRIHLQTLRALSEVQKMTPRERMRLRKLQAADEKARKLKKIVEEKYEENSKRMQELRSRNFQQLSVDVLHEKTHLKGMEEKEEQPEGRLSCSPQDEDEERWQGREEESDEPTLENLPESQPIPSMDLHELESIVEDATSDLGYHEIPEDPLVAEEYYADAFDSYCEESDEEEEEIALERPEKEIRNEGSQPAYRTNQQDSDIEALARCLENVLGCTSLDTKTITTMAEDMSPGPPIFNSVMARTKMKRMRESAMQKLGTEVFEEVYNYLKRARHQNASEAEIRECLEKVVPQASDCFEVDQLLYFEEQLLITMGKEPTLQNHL
To be noted: at 1 µM.

Assay [4] has as its target T2, Serine/threonine-protein kinase Nek11 (Homo sapiens). To be noted: at 10 µM.
For assay [5], the target named is T3, Serine/threonine-protein kinase Nek2 (Homo sapiens) (UniProt P51955).
T3 sequence (whole entry): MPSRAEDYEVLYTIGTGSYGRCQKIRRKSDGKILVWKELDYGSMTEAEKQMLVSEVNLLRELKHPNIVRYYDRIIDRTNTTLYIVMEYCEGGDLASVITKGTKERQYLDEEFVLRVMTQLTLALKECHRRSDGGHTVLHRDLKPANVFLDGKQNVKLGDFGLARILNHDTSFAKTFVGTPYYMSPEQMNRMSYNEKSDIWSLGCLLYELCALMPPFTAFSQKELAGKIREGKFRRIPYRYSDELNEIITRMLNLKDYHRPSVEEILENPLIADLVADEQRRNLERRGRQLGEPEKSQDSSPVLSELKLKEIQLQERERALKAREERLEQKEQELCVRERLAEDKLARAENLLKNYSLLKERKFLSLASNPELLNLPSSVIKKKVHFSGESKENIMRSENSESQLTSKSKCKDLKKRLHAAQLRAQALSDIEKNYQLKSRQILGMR
To be noted: at 1 µM.

Assay [6] concerns the target T3, Serine/threonine-protein kinase Nek2 (Homo sapiens). Particulars: at 10 µM.
The target of assay [7] is T4, Serine/threonine-protein kinase Nek3 (Homo sapiens) (UniProt P51956).
T4 sequence (whole entry): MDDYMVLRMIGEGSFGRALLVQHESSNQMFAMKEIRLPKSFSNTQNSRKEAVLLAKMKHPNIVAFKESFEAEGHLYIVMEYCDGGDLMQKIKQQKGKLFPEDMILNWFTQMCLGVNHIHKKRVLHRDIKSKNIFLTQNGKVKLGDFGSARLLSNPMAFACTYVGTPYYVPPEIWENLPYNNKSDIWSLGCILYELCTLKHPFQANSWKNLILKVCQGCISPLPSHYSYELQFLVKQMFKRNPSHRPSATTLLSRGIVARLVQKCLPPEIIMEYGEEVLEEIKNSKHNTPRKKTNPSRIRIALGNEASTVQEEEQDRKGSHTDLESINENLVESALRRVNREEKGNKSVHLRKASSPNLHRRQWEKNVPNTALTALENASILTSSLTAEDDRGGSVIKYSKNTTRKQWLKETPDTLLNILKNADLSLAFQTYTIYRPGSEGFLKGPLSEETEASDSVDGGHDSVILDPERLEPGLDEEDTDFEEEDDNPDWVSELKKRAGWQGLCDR
Particulars: at 1 µM.

Assay [8] addresses T4, Serine/threonine-protein kinase Nek3 (Homo sapiens). To be noted: at 10 µM.
For assay [9], the target named is Serine/threonine-protein kinase tousled-like 2 (Homo sapiens) (UniProt Q86UE8). Particulars: at 10 µM.
Serine/threonine-protein kinase tousled-like 2 (Homo sapiens), sequence (Q86UE8 whole entry, looked up): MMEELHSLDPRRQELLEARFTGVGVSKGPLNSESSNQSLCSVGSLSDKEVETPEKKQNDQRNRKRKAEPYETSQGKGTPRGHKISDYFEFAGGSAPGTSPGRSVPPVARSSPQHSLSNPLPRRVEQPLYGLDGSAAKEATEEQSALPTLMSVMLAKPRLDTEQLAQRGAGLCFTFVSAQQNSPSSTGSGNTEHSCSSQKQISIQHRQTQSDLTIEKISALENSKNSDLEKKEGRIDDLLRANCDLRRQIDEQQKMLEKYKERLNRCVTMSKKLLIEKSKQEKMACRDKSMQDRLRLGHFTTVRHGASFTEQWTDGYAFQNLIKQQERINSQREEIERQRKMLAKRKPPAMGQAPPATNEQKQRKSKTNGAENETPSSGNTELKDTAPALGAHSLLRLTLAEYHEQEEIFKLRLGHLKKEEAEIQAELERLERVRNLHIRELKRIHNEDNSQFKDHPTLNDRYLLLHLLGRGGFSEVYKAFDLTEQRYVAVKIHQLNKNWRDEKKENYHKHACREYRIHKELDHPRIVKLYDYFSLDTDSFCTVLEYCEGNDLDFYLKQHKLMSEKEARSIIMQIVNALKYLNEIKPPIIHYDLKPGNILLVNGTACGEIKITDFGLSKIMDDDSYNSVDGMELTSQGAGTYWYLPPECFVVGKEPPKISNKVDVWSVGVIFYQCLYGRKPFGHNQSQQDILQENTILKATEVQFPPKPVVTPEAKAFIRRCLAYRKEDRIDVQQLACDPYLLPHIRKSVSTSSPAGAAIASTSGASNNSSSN
Assay [10] has the same target. To be noted: at 1 µM.

Regarding `CSc1nc(-c2ccc(F)cc2)c(-c2ccnc(NC(C)c3ccccc3)c2)[nH]1` (configuration not stated), the residual activity in assay [1] was found to be 98%; in assay [2] it was 81%; in [3] it was 83%; in [4], 54%; in assay [5], 99%; in assay [6], 102%. Also, the residual activity in [7] amounted to 95%; in [8], 90%.

As to `O=C1Nc2ccccc2/C1=C\c1c(Cl)[nH]c2ccccc12`, the residual activity in [1] was found to be 78%; in [2] it was 70%; in [3], 64%; in assay [4], 29%; in assay [6] it was 77%; in assay [7], 82%. Besides, the residual activity in assay [9] is 76%.

As to `CC(C)[C@H](CO)Nc1nc(Nc2cc(N)cc(Cl)c2)c2ncn(C(C)C)c2n1`, the residual activity came to 62% in [1]; 10% in assay [2]; 84% in assay [3]; 48% in assay [4]; 76% in assay [6]; 85% in assay [7]. For the same molecule, the residual activity is 70% in assay [8], 95% in [10] and 73% in assay [9].

Regarding `O=C(c1cc2cc(O)ccc2[nH]1)c1cc2cc(O)ccc2[nH]1`, the residual activity in assay [1] turned out to be 43%; in assay [2] it was 4%; in assay [3], 54%; in [4], 38%; in [5] it was 77%; in assay [6], 73%. Also, the residual activity worked out at 111% in assay [7], 72% in [8], 81% in [10] and 32% in [9].

For the molecule `O=C1NC(=O)c2c1c1c3ccccc3[nH]c1n1cncc21`, the residual activity was 72% in [1]; 55% in assay [2]; 36% in [3]; 34% in assay [4]; 77% in assay [5]; 63% in [6]. Moreover, the residual activity stood at 77% in assay [7], 86% in [8], 74% in [10] and 58% in assay [9].

Consider `Cn1c2ccccc2c2c3c(c4c5ccccc5n(CCC#N)c4c21)CNC3=O`, for which the residual activity was determined as 32% in assay [1]; 37% in assay [2]; 49% in assay [3]; 60% in assay [4]; 76% in assay [5]; 82% in [6]. Further, in [7], the residual activity is 100%.

On to `CCN(CC)CCNC(=O)c1c(C)[nH]c(/C=C2\C(=O)Nc3ccc(Cl)cc32)c1C`, for which the residual activity stood at 3% in assay [1]; 0% in [2]; 80% in [3]; 31% in [4]; 67% in [5]; 18% in assay [6]. Moreover, the results for the residual activity in assay [10] and in assay [9] were 69% and 14%, respectively.

Turning to `Nc1n[nH]c2nc3ccccc3nc12`, the residual activity stood at 76% in assay [1]; 87% in assay [2]; 70% in assay [3]; 80% in assay [4]; 115% in assay [5]; 81% in assay [6]. For the same molecule, the residual activity in assay [7] turned out to be 80%; in [8], 83%; in [10], 91%; in assay [9] it was 81%.

In the case of `Nc1nccc(-c2c(-c3ccc(F)cc3)ncn2C2CCNCC2)n1`, the residual activity in assay [3] was 68%; in assay [4], 77%.

Consider `O=C(c1ccccc1)c1ccc(N2CCOCC2)cc1O`, for which the values for the residual activity in [2], in assay [3] and in [5] were 86%, 89% and 90%, respectively.

For the molecule `c1ccc(-c2cnc(Nc3ccc(OCCN4CCCC4)cc3)s2)cc1`, the residual activity in assay [1] amounted to 4%; in [2], 0%; in assay [3], 81%; in assay [4], 76%; in [7], 115%; in assay [8] it was 76%. The values for the residual activity in [10] and in assay [9] were 105% and 81%, respectively.

Regarding `CCOC(=O)c1c(C)[nH]c(/C=C2\C(=O)Nc3ccccc32)c1C`, the residual activity in [3] turned out to be 97%; in [4] it was 98%; in assay [9] it was 98%.

For `N#Cc1c(NC(=O)c2cccc3ccccc23)sc2c1CCCC2`, the residual activity was found to be 96% in assay [1]; 78% in assay [2]; 82% in assay [3]; 72% in assay [4]; 76% in assay [7]; 100% in assay [10]. Also, in assay [9], the residual activity was 96%.

By residual activity is commonly meant the signal under treatment as a percentage of the control signal.

The values above are taken from ChEMBL document CHEMBL2218924, “A broad activity screen in support of a chemogenomic map for kinase signalling research and drug discovery” (Biochem J, 2013).
